Source: PubChem BioAssay AID720532 (National Center for Advancing Translational Sciences (NCATS), 2013)
Values joined by “and” are separate entries in the source; they are usually repeats but may differ in a detail not shown here. Equal entries are not always repeated. The whole screen tested about 18,000 compounds, of which about 1,200 (6.7%) were called active. About 16% were inconclusive and are not listed. The sample as a whole holds a higher share of actives than the screen did. Values without a mark were called inactive. Calls come from the whole dose curve; tested in HEK293 cells. Bridge positions count the residues as written; N and C are the ends. Peptide text beside a SMILES is read from it.

Assay: qHTS for Inhibitors of binding or entry into cells for Marburg Virus
Details: Marburg virus pseudotype entry/binding inhibition, cell-based; series mostly up to 49.2 µM; activity change, negative = inhibition: at the top concentration
% is set by controls: 0 for no effect and ±100 for the full control effect; potency is the fitted concentration of half-maximal effect.

| Compound | activity change, negative = inhibition | Potency |
| --- | --- | --- |
| CO[C@H]1[C@H](NC(=O)C(C)C)c2ccccc2C12CCN(Cc1cnc(N(C)C)s1)CC2 | -20.2% | – |
| COC(=O)CC1c2ccccc2C(Cc2ccc(OC)cc2)=C(C)N1C(=O)OC (stereo not drawn) | 0.314% [at 8.59 µM] and -19% [at 8.59 µM] | – |
| Nc1nc2nc(Cl)[nH]c2c(=O)[nH]1 | 7.94% | – |
| C[C@H]1[C@H](c2ccccc2)Oc2cc(Br)ccc2S(=O)(=O)N1Cc1cccc(F)c1 | -22.6% | – |
| CCOC(=O)CN1C(=O)N[C@@H](c2ccc(Br)cc2)C(C(C)=O)=C1C | -0.139% | – |
| Clc1ccc(C(Cn2ccnc2)OCc2ccsc2Cl)c(Cl)c1 (stereo not drawn) | 7.18% | – |
| COc1ccc([C@]23Cc4ccccc4[C@H](O2)c2c(c4ccc(OC)cc4oc2=O)O3)cc1 | -9.62% [at 8.59 µM] | – |
| CN1CCC(n2cnc(-c3ccc(F)cc3)c2-c2ccnc(N)n2)CC1 | – | 17.7 µM (active) |
| C=C(C)C(=O)c1ccc(F)cc1 | 11.7% | – |
| CC1(C)O[C@@H](C(O)(c2ccccc2)c2ccccc2)[C@H](C(O)(c2ccccc2)c2ccccc2)O1 | -19% [at 8.59 µM] | – |
| COC(=O)[C@@]1(C=C[C@@H](C)[C@H](OC)c2ccccc2Br)[C@@H]2Oc3ccccc3[C@@H]21 | 4.01% [at 8.59 µM] | – |
| COc1ccc2[nH]cc(CCNc3ncnc4ccc(-c5ccccc5CN(C)C)cc34)c2c1 | – | 10 µM (active) |
| CC(C)(O)CCC(O)[C@@](C)(O)C1CC[C@]2(O)C3=CC(=O)C4CC(O)C(O)C[C@]4(C)C3CC[C@]12C (stereo partly drawn) | 7.71% | – |
| C#C[C@]1(O)CC[C@H]2[C@@H]3CCC4=C/C(=N/O)CC[C@@H]4[C@H]3CC[C@@]21CC | 23.7% | – |
| CC(C)[C@@H](CC(=O)N[C@@H]1CCNC[C@H]1C(=O)N[C@H](CC(=O)N[C@@H](CCC(=O)O)CC(=O)O)Cc1ccccc1)NC(=O)C[C@H](CO)NC(=O)[C@@H]1CNCC[C@H]1N | 1.1% | – |
| Cc1cc2oc(=O)cc(-c3ccccc3)c2c(C)c1-c1ccc(OC(F)(F)F)cc1 | -4.07% | – |
| COc1ccc2[nH]cc(CCNc3nc(-c4cccc(NS(C)(=O)=O)c4)nc4ccccc34)c2c1 | -18.6% | – |
| COC(=O)CC=C[C@@H](C)[C@H](NC(=O)OCC(Cl)(Cl)Cl)c1ccccc1 | 0.224% [at 8.59 µM] | – |
| CC/C=C\C/C=C\C/C=C\C/C=C\C/C=C\C/C=C\CCC(=O)NC(C)C(=O)O (stereo not drawn) | 4.32% | – |
| S=C(NCCCc1cnc[nH]1)NCCCN(Cc1ccc(Cl)c(Cl)c1)c1ccc(Br)cn1 | – | 20 µM (active) |
| O=C(O)C[C@@H]1NC(=O)[C@H](Cc2ccccc2)NC1=O | 2.12% | – |
| C=C[C@](C)(O)CCC1C(=C)CCC2[C@@](C)(CO)CCC[C@@]12C (stereo partly drawn) | 1.45% | – |
| COc1ccc(-c2nc3c(c4c2C[C@H](c2ccccc2)OC4)CN(C(=O)C2CC2)CC3)c(C)c1 | -29.5% [at 8.59 µM] and -8.72% [at 8.59 µM] | – |
| CNCC[C@H](Oc1ccc(C(F)(F)F)cc1)c1ccccc1 | – | 3.98 µM (active) and 8.91 µM (active) |
| C[C@@H](O)[C@@H]1NC(=O)[C@H](CCCCN)NC(=O)[C@H](Cc2c[nH]c3ccccc23)NC(=O)[C@H](Cc2ccccc2)NC(=O)[C@H](Cc2ccccc2)NC(=O)[C@H](CC(N)=O)NC(=O)[C@H](CCCCN)NC(=O)[C@@H](NC(=O)[C@@H]2CCCN2)CSSC[C@@H](C(=O)N[C@@H](CCCCN)C(=O)O)NC(=O)[C@H](CO)NC(=O)[C@H](CO)NC(=O)[C@H](Cc2ccccc2)NC1=O (H-PCKNFFWKTFSSCK-OH; disulfide 2-13) | 9.81% | – |

| Compound | activity change, negative = inhibition | Potency |
| --- | --- | --- |
| C=C(C)C1CC=C(C)C(O)C1 (stereo not drawn) | 0.898% | – |
| CC(C)=CCC[C@]1(C)[C@@H](CC=C(C)C)C[C@@]2(CC=C(C)C)C(=O)[C@]1(C(=O)C(C)C)C(=O)C(CC=C(C)C)=C2O | – | 15.8 µM (active) |
| C[C@@H]1C(c2ccccc2)=Cc2[nH]c(=O)[nH]c2C[C@@H]1C(=O)N1CCCC1 | 7.81% [at 8.59 µM] | – |
| CC1=C2[C@@H](O)[C@H]([C@@H](C)C(=O)NCCC(C)C)CC[C@@]2(C)C=CC1=O | 12.8% | – |
| C[C@H](CCC(=O)NCC(=O)O)[C@H]1CC[C@H]2[C@H]3[C@@H](C[C@@H](O)[C@]12C)[C@]1(C)CC[C@H](O)C[C@@H]1C[C@@H]3O | 7.66% [at 17.8 µM] | – |
| CCCCCCCC[C@@H](O)/C=C/C=C/C=C\[C@@H](O)CCCC(=O)O | 0.476% | – |
| NNc1nnc(NN)c2ccccc12 | 34.2% | – |
| CC(C)(C)OC(=O)N1CCC(C(=O)Nc2cccc(C(=O)NCCc3ccccc3)c2)CC1 | 27.7% | – |
| CC[C@H](C)[C@@H](NC(=O)O[C@@H]1C(=O)c2cc(OC)ccc2O[C@H]1c1cccc(OC)c1)C(=O)OC | -4.78% | – |
| COc1cc2c(cc1OC)[C@@H]1O[C@](CCCCN3C(=O)c4ccccc4C3=O)(C2)Oc2c1c(=O)oc1ccc(F)cc21 | 2.42% [at 8.59 µM] | – |
| COC(=O)C/C=C/[C@@H](C)[C@H](NC(=O)OCC(Cl)(Cl)Cl)c1ccccc1 | -18.3% | – |
| COC(=O)C1=C(C(=O)OC)[C@@H]2N(C)c3ccccc3[C@@]23C[C@@H](C(=O)OC)N(C(=O)c2ccco2)C3=N1 | 74% [at 8.59 µM] | – |
| CN(Cc1ccccc1F)c1cc2c(c3c1ccn3C)C1CCC2O1 (stereo not drawn) | 19.5% | – |
| Cc1ccccc1-c1ccc(C(=O)O)s1 | 50.9% [at 107 µM] | – |
| CC(C)(C)Nc1oc(-c2ccccc2)nc1C=Cc1ccccc1 | 3.65% [at 8.59 µM] | – |
| C[C@@H]1[C@@H](c2ccccc2)Oc2c(Cl)cccc2S(=O)(=O)N1Cc1ccc(Cl)cc1 | 19.7% | – |
| CCC(C)(C)N=C(NC#N)Nc1cccnc1 | 19.6% | – |
| O=C(C(=O)N1CCOc2ccc(CN3CCN(Cc4ccccn4)CC3)cc2C1)c1ccccc1 | -10.7% | – |
| Cc1ccc(-c2ccc(C(=O)N3CCc4nnc(CNC(=O)c5ccccc5)n4CC3)cc2)cc1 | inactive | – |
| CCOC(=O)CN1C(=O)NC(c2cccs2)C(C(=O)OC)=C1C (stereo not drawn) | -16.9% [at 8.59 µM] | – |
| COCC(=O)Nc1cc(C(=O)N2CCCC(c3ccccc3)CC2)c2c(c1)nc(-c1ccncc1)n2C (stereo not drawn) | 10.9% | – |
| H-EHIPA-OH | 6.8% | – |
| Fc1ccc(Cl)cc1-c1nc(Nc2ccncc2)c2nccnc2n1 | -20.9% | – |
| COC(=O)[C@H]1[C@@H](c2ccccc2)NC(=O)O[C@@H]1C | 55.5% [at 8.59 µM] | – |
| CO/N=C(/C(=O)N[C@@H]1C(=O)N2C(C(=O)O)=C(Cn3nnc(C)n3)CS[C@H]12)c1csc(N)n1 | 13% | – |

| Compound | activity change, negative = inhibition | Potency |
| --- | --- | --- |
| COc1ccc(-c2nc3c(c4c2C[C@H](c2ccccc2)OC4)CN(C(=O)c2ccco2)CC3)c(C)c1 | 13.2% [at 8.59 µM] | – |
| C[C@@H]1C(c2ccc(F)cc2)=NN(c2ccc(Br)cc2)[C@H]1C(=O)N1CCOC1=O | -15% | – |
| NC[C@@H]1O[C@H](O[C@@H]2[C@H](O[C@@H]3O[C@H](CO)[C@@H](COC[C@H]4O[C@@H](CN)[C@@H](O)[C@@H](O)[C@@H]4N)[C@@H]3O)[C@@H](O)[C@@H](N)C[C@H]2N)[C@@H](N)[C@H](O)[C@@H]1O | 2.02% [at 17.8 µM] | – |
| CCN(CCNC(=O)[C@H]1C=C(OC)C(=O)C[C@@H]2c3ccccc3C[C@]12C)C(C)=O | 0.4% [at 8.59 µM] | – |
| CC(C)(C)OC(=O)Nc1ccc(OCc2cn(CC(=O)c3ccc(O)cc3)nn2)cc1 | 17.5% | – |
| COc1cc2c(c(OC)c1OC)CC(C)=C(C)CC2NC(=O)C(F)(F)F (stereo not drawn) | -9.07% [at 8.59 µM] | – |
| C1CC[C@H]([C@@]23C[C@H](C[C@H]4CCCN[C@H]42)[C@@H]2CCCCN2C3)NC1 | – | 12.6 µM (active) |
| CCCCOCC1CN(CCCC)S(=O)(=O)c2c(Oc3ccc(F)cc3)cccc2O1 (stereo not drawn) | -22.2% | – |
| CCCN(CCc1ccccc1)C1CCc2c(O)cccc2C1 (stereo not drawn) | – | 35.5 µM (active) |
| COC(=O)[C@@H]1CC2=CC(=O)CC[C@]2(C)[C@@]23O[C@@H]2C[C@@]2(C)[C@@H](CC[C@@]24CCC(=O)O4)[C@H]13 | -2.79% | – |
| CC(C)[C@H]1COCCS(=O)(=O)N1Cc1ccccc1-c1cccc2c1sc1ccccc12 | -18.2% | – |
| O=C(O)C1CCN(c2ncnc3ccc(-c4ccccc4C(F)(F)F)cc23)CC1 | – | 112 µM (active) |
| Cc1cc(N(C)C)nc(Cl)n1 | 9.23% | – |
| CC(C)NC[C@H](O)c1ccc2ccccc2c1 | 3.68% | – |
| COc1ccccc1-c1ccnc(-n2ncc(C(=O)NCCc3ccncc3)c2C)n1 | -19.5% | – |
| CC1(OC(=O)C2CCCC2)C(=O)C=C2C=C(c3ccc(C#N)cc3)OC=C2C1=O (stereo not drawn) | inactive | – |
| CCCNC(=O)CC1OC(C2CCCCC2)Cc2ccccc21 (stereo not drawn) | -26.1% [at 8.59 µM] | – |
| c1ccc(CCCCN2CCC(c3ccccc3)CC2)cc1 | – | 14.1 µM (active) |
| COCOc1cc(OC)ccc1C(=O)/C=C/c1ccc([N+](=O)[O-])cc1 | 3.69% | – |
| CCCN(C/C=C/I)C1CCc2ccc(O)cc2C1 (stereo not drawn) | -4.11% | – |
| CN1CCN2c3ccccc3Cc3ccccc3[C@@H]2C1 | – | 15.8 µM (active) |
| Cc1cc2oc(=O)cc(CN(C)Cc3ccccc3)c2cc1Cl | 32.3% | – |
| CO/N=C(\C(=O)N[C@@H]1C(=O)N2C(C(=O)O)=C(C[N+]3(C)CCCC3)CS[C@H]12)c1csc(N)n1 | 19.5% | – |
